Test results: PubChem BioAssay (NCI)
About 79,000 compounds went through this panel and 15% of them were active in at least one assay; those are over-represented in the sample as a whole. Calls of active or inactive are those of the source. Cut-off read from the data, not from the text of the source: active = growth inhibition above about 70%; inactive = the rest.

Assays:
[1] = NCI Yeast Anticancer Drug Screen. Data for the rad52 strain (AID 147);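 note: 0% = growth of vehicle-treated control cultures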; details: S. cerevisiae rad52 mutant growth inhibition, stronger effect = higher value
Outline: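 Inhibition of yeast growth, referenced to vehicle controls, was the measured output for a strain with defective DNA damage repair.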

[2] = NCI Yeast Anticancer Drug Screen. Data for the rad50EPP+ strain (AID 151);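 note: 0% = growth of vehicle-treated control cultures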; details: S. cerevisiae rad50 mutant strain, stronger effect = higher value
Outline: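 Genetically defined yeast (rad50EPP+, DNA damage repair alteration) is grown with compound, and inhibition of growth is expressed relative to vehicle-treated controls.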

[3] = NCI Yeast Anticancer Drug Screen. Data for the mgt1 strain (AID 153); details: S. cerevisiae mgt1 mutant growth inhibition, stronger effect = higher value
Outline: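 In the mgt1 strain, test compounds were added and growth inhibition was determined relative to vehicle-treated controls.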

[4] = NCI Yeast Anticancer Drug Screen. Data for the rad50 strain (AID 155);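 note: 0% = growth of vehicle-only cultures of the same strain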; details: S. cerevisiae rad50 strain growth inhibition, stronger effect = higher value
Outline: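 Readout: growth inhibition relative to vehicle-treated cultures. Compound exposure was carried out in a genetically defined yeast strain deficient in DNA damage repair.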

[5] = NCI Yeast Anticancer Drug Screen. Data for the mec2-1 strain (AID 157); details: S. cerevisiae mec2-1 strain, stronger effect = higher value
Outline: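 Each compound was tested on mec2-1 yeast, a strain altered in DNA damage repair or cell cycle control. Growth inhibition is reported relative to vehicle.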

[6] = NCI Yeast Anticancer Drug Screen. Data for the rad14 strain (AID 159);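 note: 0% = growth of vehicle-treated control cultures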; details: S. cerevisiae rad14 strain growth inhibition, stronger effect = higher value
Outline: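 Growth inhibition vs vehicle controls; genetically altered yeast strain (DNA damage repair defect) treated with test compounds.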

[7] = NCI Yeast Anticancer Drug Screen. Data for the sgs1 mgt1 strain (AID 161);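 note: 0% = growth of cultures given vehicle only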; details: S. cerevisiae sgs1 mgt1 strain, stronger effect = higher value
Outline: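 Genetically altered yeast, compound exposure, growth inhibition relative to vehicle.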

[8] = NCI Yeast Anticancer Drug Screen. Data for the CLN2oe strain (AID 163);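 note: 0% = growth of vehicle-only control cultures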; details: S. cerevisiae CLN2oe strain, stronger effect = higher value
Outline: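 First, the altered yeast strain was treated with each compound; second, its growth was measured; finally, inhibition was derived by comparison with vehicle controls.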

[9] = NCI Yeast Anticancer Drug Screen. Data for the cln2 rad14 strain (AID 165);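 note: 0% = growth equal to vehicle treated cultures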; details: S. cerevisiae cln2 rad14 strain, stronger effect = higher value
Outline: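 Test compounds were added to cln2 rad14 yeast cultures; inhibition of growth was then determined by comparison with vehicle treatment.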

[10] = NCI Yeast Anticancer Drug Screen. Data for the bub3 strain (AID 167); details: S. cerevisiae bub3 mutant strain, stronger effect = higher value
Outline: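 Readout: yeast growth inhibition, expressed relative to vehicle-only wells. The test organism is a mutant strain from a panel with lesions in DNA repair or checkpoint genes.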

[11] = NCI Yeast Anticancer Drug Screen. Data for the wt2 strain (AID 169);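 note: 0% = growth of vehicle-treated yeast cultures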; details: S. cerevisiae wt2 strain growth inhibition, stronger effect = higher value
Outline: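 The panel's yeast strains carry defined changes in DNA repair or cell cycle genes. Each strain is grown with compound, and growth loss is scored relative to vehicle.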

[12] = NCI Yeast Anticancer Drug Screen. Data for the mlh1 strain (AID 171);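 note: 0% = growth of vehicle-treated control cultures of the same strain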; details: S. cerevisiae mlh1 strain growth inhibition, stronger effect = higher value
Outline: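 Inhibition values reflect reduced yeast growth in the presence of compound, referenced to vehicle controls, using a strain chosen for its alteration in DNA repair or cell cycle control.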

[13] = NCI Yeast Anticancer Drug Screen. Data for the sgs1 strain (AID 173);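 note: 0% = growth of vehicle-only control cultures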; details: S. cerevisiae sgs1 mutant, stronger effect = higher value
Outline: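 Vehicle-treated cultures served as reference for growth inhibition of a yeast strain altered in DNA damage repair or cell cycle control after compound exposure.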

[14] = NCI Yeast Anticancer Drug Screen. Data for the mlh1 rad18 strain (AID 175); details: S. cerevisiae mlh1 rad18 strain growth inhibition, stronger effect = higher value
Outline: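 Inhibition values reflect reduced growth of mutant yeast versus vehicle-treated controls following compound exposure; the mutations affect DNA damage repair.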

[15] = NCI Yeast Anticancer Drug Screen. Data for the rad18 strain (AID 177); details: S. cerevisiae rad18 mutant growth inhibition, stronger effect = higher value
Outline: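 Steps: expose repair-mutant yeast to compound; measure growth; express as inhibition relative to vehicle control.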

[16] = at 5.0 µM (retest, dose inferred, filed as 0.5)
[17] = at 50.0 µM (retest, dose inferred, filed as 5.0)

Measured: growth inhibition

CC(=O)OCC(=O)C1(O)CCC2C3CCC4CCCCC4(C)C3CCC21C (stereo unspecified)
active: [1]; at 100.0 µM 83% | [3]; at 100.0 µM 88% | [4]; [17] 78% | [4]; at 50.0 µM 83.2% | [4]; at 100.0 µM 87% | [5]; [17] 84% | [5]; at 100.0 µM 81% | [6]; at 100.0 µM 86% | [7]; at 50.0 µM 70.5% | [8]; at 100.0 µM 82% | [9]; [17] 75% | [9]; at 50.0 µM 76% | [10]; [17] 74% | [10]; at 50.0 µM 76% | [10]; at 100.0 µM 82% | [11]; at 100.0 µM 74% | [12]; at 100.0 µM 79% | [13]; at 100.0 µM 79% | [14]; [17] 80% | [14]; at 50.0 µM 70.8% | [15]; at 100.0 µM 92%
inactive: [1]; at 1.2 µM -52% | [1]; at 3.7 µM -27% | [1]; at 11.0 µM 21% | [1]; at 33.0 µM 55% | [2]; at 1.2 µM -9% | [2]; at 3.7 µM -16% | [2]; at 11.0 µM -40% | [2]; at 33.0 µM -22% | [2]; at 100.0 µM -25% | [3]; at 1.2 µM 3% | [3]; at 3.7 µM 3% | [3]; at 11.0 µM 34% | [3]; at 33.0 µM 57% | [4]; at 1.2 µM 13% | [4]; at 3.7 µM -25% | [4]; [16] 59% | [4]; at 11.0 µM 13% | [4]; at 33.0 µM 53% | [5]; at 1.2 µM -3% | [5]; at 3.7 µM -10% | [5]; [16] 64% | [5]; at 11.0 µM 14% | [5]; at 33.0 µM 41% | [5]; at 50.0 µM 61.5% | [6]; at 1.2 µM -31% | [6]; at 3.7 µM -17% | [6]; at 11.0 µM 8% | [6]; at 33.0 µM 60% | [7]; [16] -11% | [7]; [17] 60% | [8]; at 1.2 µM 10% | [8]; at 3.7 µM 23% | [8]; at 11.0 µM 34% | [8]; at 33.0 µM 60% | [9]; [16] 35% | [10]; at 1.2 µM -24% | [10]; at 3.7 µM -13% | [10]; [16] 56% | [10]; at 11.0 µM 26% | [10]; at 33.0 µM 46% | [11]; at 1.2 µM -50% | [11]; at 3.7 µM -54% | [11]; at 11.0 µM -17% | [11]; at 33.0 µM 27% | [12]; at 1.2 µM -2% | [12]; at 3.7 µM -8% | [12]; at 11.0 µM 7% | [12]; at 33.0 µM 37% | [13]; at 1.2 µM -16% | [13]; at 3.7 µM -16% | [13]; at 11.0 µM 14% | [13]; at 33.0 µM 38% | [14]; [16] 47% | [15]; at 1.2 µM 10% | [15]; at 3.7 µM 24% | [15]; at 11.0 µM 32% | [15]; at 33.0 µM 67%

CC[n+]1ccc2c(C)c3[nH]c4ccc(O)cc4c3c(C)c2c1
inactive: [1]; at 1.2 µM 5% | [1]; at 3.7 µM 48% | [2]; at 1.2 µM 16% | [2]; at 3.7 µM 34% | [2]; at 11.0 µM 64% | [3]; at 1.2 µM -36% | [3]; at 3.7 µM -14% | [3]; at 11.0 µM -16% | [3]; at 33.0 µM -5% | [3]; at 100.0 µM 14% | [4]; at 1.2 µM -24% | [4]; at 3.7 µM 16% | [4]; [16] 58% | [4]; at 11.0 µM 65% | [5]; at 1.2 µM -15% | [5]; at 3.7 µM -1% | [5]; [16] 1% | [5]; at 11.0 µM 0% | [5]; at 33.0 µM 6% | [5]; [17] 16% | [5]; at 50.0 µM 59.5% | [5]; at 100.0 µM 24% | [6]; at 1.2 µM -22% | [6]; at 3.7 µM -10% | [6]; at 11.0 µM -23% | [6]; at 33.0 µM -20% | [6]; at 100.0 µM -10% | [7]; [16] 4% | [7]; [17] 31% | [7]; at 50.0 µM 9.25% | [8]; at 1.2 µM 5% | [8]; at 3.7 µM 17% | [8]; at 11.0 µM 36% | [8]; at 33.0 µM 26% | [8]; at 100.0 µM 41% | [9]; [16] 5% | [9]; [17] 23% | [9]; at 50.0 µM 9.35% | [10]; at 1.2 µM -19% | [10]; at 3.7 µM -16% | [10]; [16] -8% | [10]; at 11.0 µM -16% | [10]; at 33.0 µM 3% | [10]; [17] 28% | [10]; at 50.0 µM 5.2% | [10]; at 100.0 µM 15% | [11]; at 1.2 µM -5% | [11]; at 3.7 µM -6% | [11]; at 11.0 µM -3% | [11]; at 33.0 µM -1% | [11]; at 100.0 µM 13% | [12]; at 1.2 µM 0% | [12]; at 3.7 µM -16% | [12]; at 11.0 µM -18% | [12]; at 33.0 µM -4% | [12]; at 100.0 µM 10% | [13]; at 1.2 µM 9% | [13]; at 3.7 µM 38% | [13]; at 11.0 µM 43% | [13]; at 33.0 µM 0% | [13]; at 100.0 µM 46% | [14]; [16] 5% | [14]; [17] 30% | [14]; at 50.0 µM 65% | [15]; at 1.2 µM -23% | [15]; at 3.7 µM 2% | [15]; at 11.0 µM 23% | [15]; at 33.0 µM -6% | [15]; at 100.0 µM 6%
active: [1]; at 11.0 µM 70% | [1]; at 33.0 µM 90% | [1]; at 100.0 µM 92% | [2]; at 33.0 µM 85% | [2]; at 100.0 µM 90% | [4]; at 33.0 µM 86% | [4]; [17] 92% | [4]; at 50.0 µM 81.5% | [4]; at 100.0 µM 90%
